Test results taken from the supplement of paper PMC8253809.
Several values for one entry are separate records, joined by “and”; a condition that tells them apart may be missing. Identical values can stand only once.

Assays:
Assay in all cases: growth inhibition (% activity, log2 RLU normalised to DMSO / staurosporine); higher = more growth inhibition
Conditions in all cases: 33 µM
DIPGX29 = test system: DIPGX29 (H3.3 K27M diffuse intrinsic pontine glioma line)
Procedure, shortened: (§1)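 Cells (pHGG lines and H9-derived neural stem cells) were plated on Geltrex-coated 384-well plates and exposed to approved drugs at a single final concentration of about 33 μM, in triplicate, for 7 days at 37 °C, 5% CO2. Log2-transformed CellTiter-Glo luminescence was normalised per plate to % activity between solvent and positive control wells, and the growth-inhibition value is the median over replicates.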

DIPGX37 = test system: DIPGX37 (H3.3 K27M diffuse intrinsic pontine glioma line)
Procedure, shortened: as §1

DIPGX7 = test system: DIPGX7 (H3.3 K27M diffuse intrinsic pontine glioma line)
Procedure, shortened: as §1

DIPGX9 = test system: DIPGX9 (diffuse intrinsic pontine glioma line)
Procedure, shortened: as §1

HGGX39 = test system: HGGX39 (paediatric high-grade glioma line)
Procedure, shortened: as §1

HGGX6 = test system: HGGX6 (H3.3 G34R paediatric high-grade glioma line)
Procedure, shortened: as §1

HNSC = test system: HNSC
Procedure, shortened: as §1

SUDIPGIV = test system: SUDIPGIV (diffuse intrinsic pontine glioma line)
Procedure, shortened: as §1

SUDIPGVI = test system: SUDIPGVI (diffuse intrinsic pontine glioma line)
Procedure, shortened: as §1

SUDIPGXIII = test system: SUDIPGXIII (diffuse intrinsic pontine glioma line)
Procedure, shortened: as §1

Structure (SMILES)	growth inhibition (DIPGX29)	growth inhibition (DIPGX37)	growth inhibition (DIPGX7)	growth inhibition (DIPGX9)	growth inhibition (HGGX39)	growth inhibition (HGGX6)	growth inhibition (HNSC)	growth inhibition (SUDIPGIV)	growth inhibition (SUDIPGVI)	growth inhibition (SUDIPGXIII)
CN1[C@@H]2CC[C@H]1C[C@@H](OC(c1ccccc1)c1ccccc1)C2	4.24%	-1.03%	6.35%	2.77%	6.58%	5%	9.97%	2.1%	3.58%	0.606%
NC(=O)c1ncn([C@@H]2O[C@H](CO)[C@@H](O)[C@H]2O)n1	-0.559%	0.551%	0.987%	0.303%	1.53%	0.756%	-0.0938%	-0.992%	2.19%	0.78%
CC(C)c1nc(CN(C)C(=O)N[C@H](C(=O)N[C@@H](Cc2ccccc2)C[C@H](O)[C@H](Cc2ccccc2)NC(=O)OCc2cncs2)C(C)C)cs1	1.73%	2.67%	2.88%	1.93%	5.32%	2.08%	5.1%	-1.31%	-0.349%	-0.136%
CCCCNc1ccc(C(=O)OCCN(C)C)cc1	-1.31%	-0.907%	0.627%	-0.979%	5.11%	4.5%	0.385%	-0.481%	-2.2%	1.02%
CC=CC1=C(C(=O)O)N2C(=O)[C@@H](NC(=O)[C@H](N)c3ccc(O)cc3)[C@H]2SC1	-1.6%	0.508%	-0.595%	0.543%	-1.99%	1.84%	-1.83%	-0.89%	0.277%	-12.4%
O=C(CCCCCCC(=O)Nc1ccccc1)NO	46.8%	23.9%	51.7%	49.5%	18.5%	33.7%	70.6%	44.9%	38.5%	28%
Cc1cccc(C)c1NC(=O)C1CCCCN1C (stereo not given)	0.788%	0.607%	-0.12%	0.0719%	1.51%	1.22%	-1.45%	-0.501%	1.09%	1.48%
C#C[C@]1(O)CC[C@H]2[C@@H]3CCc4cc(O)ccc4[C@H]3CC[C@@]21C	0.982%	1.91%	0.741%	0.29%	0.261%	2.48%	0.451%	-1.64%	1.36%	0.6%
CCCc1nn(C)c2c(=O)[nH]c(-c3cc(S(=O)(=O)N4CCN(C)CC4)ccc3OCC)nc12	0.246%	-4.11%	0.899%	-0.0138%	0.834%	-0.171%	0.834%	-2.48%	0.71%	-0.097%
CN1CCC[C@H]1c1cccnc1	0.174%	0.939%	-1.09%	-1.61%	2.08%	0.579%	-0.787%	-0.338%	-0.198%	1.09%
O=P(O)(O)C(O)(Cc1cccnc1)P(=O)(O)O	0.184% and -0.127%	-0.218% and -0.408%	2.03% and 0.167%	0.335% and 1.09%	3.43% and 1.8%	2.06% and -1.19%	2.32% and -0.808%	-0.292% and 0.354%	-0.685% and 2.28%	-0.822% and -0.975%
CN[C@H]1CC[C@@H](c2ccc(Cl)c(Cl)c2)c2ccccc21	13.3%	6.8%	6.25%	4.32%	7.5%	7.73%	55%	3.54%	6.72%	1.68%
NS(=O)(=O)c1cc2c(cc1Cl)N=C(CSCc1ccccc1)NS2(=O)=O	-2.8%	-0.538%	-2.64%	-1.82%	-3.59%	-4.3%	3.58%	-1.69%	-6.04%	-0.239%
O=C(O)c1cn(C2CC2)c2cc(N3CCNCC3)c(F)cc2c1=O	-1.96%	-2.35%	-2.23%	-1.26%	-1.56%	-1.82%	-1.04%	-1.7%	-2.88%	-1.57%
O=C(O)c1ccccc1	-1.57%	1.08%	-0.546%	-0.0449%	0.585%	-1.44%	1.02%	1.15%	-2.88%	1.73%
CO[C@H]1C[C@@H]2CC[C@@H](C)[C@@](O)(O2)C(=O)C(=O)N2CCCC[C@H]2C(=O)O[C@H]([C@H](C)C[C@@H]2CC[C@@H](OC(=O)C(C)(CO)CO)[C@H](OC)C2)CC(=O)[C@H](C)/C=C(\C)[C@@H](O)[C@@H](OC)C(=O)[C@H](C)C[C@H](C)/C=C/C=C/C=C/1C	1.36%	0.103%	4.97%	14%	6.98%	5.24%	3.52%	1.47%	3.49%	-0.989%

Structure (SMILES)	growth inhibition (DIPGX29)	growth inhibition (DIPGX37)	growth inhibition (DIPGX7)	growth inhibition (DIPGX9)	growth inhibition (HGGX39)	growth inhibition (HGGX6)	growth inhibition (HNSC)	growth inhibition (SUDIPGIV)	growth inhibition (SUDIPGVI)	growth inhibition (SUDIPGXIII)
NC(=O)N1c2ccccc2C=Cc2ccccc21	-0.706%	3.98%	0.653%	1.56%	1.28%	0.945%	2.65%	0.457%	1.8%	-0.0848%
c1cnc2cc3c(cc2n1)[C@@H]1CNC[C@H]3C1	1.18%	-2.8%	1.78%	0.684%	0.561%	1.15%	0.349%	-0.44%	-0.35%	-1.07%
Clc1ccc(C(Cn2ccnc2)OCc2c(Cl)cccc2Cl)c(Cl)c1 (stereo not given)	2.72%	3.03%	3.97%	3.76%	8.33%	5.87%	4.09%	11.2%	2.55%	10.5%
Cn1ccnc1S	-2.03%	-0.808%	-1.31%	-0.195%	-0.799%	-0.968%	-4.2%	-2.69%	-1.6%	-8.17%
CC(C)n1c(/C=C/[C@@H](O)C[C@@H](O)CC(=O)O)c(-c2ccc(F)cc2)c2ccccc21	4.64%	0.671%	6.29%	6.39%	18.7%	10.2%	26.9%	26.2%	0.023%	3.96%
OC(CCN1CCCCC1)(c1ccccc1)C1CC2C=CC1C2 (stereo not given)	-0.000402%	-2.1%	1.09%	-1.44%	-1.06%	-1.38%	0.31%	-2.82%	-4.33%	1%
CN(C)[C@@H]1C(O)=C(C(=O)NCN2CCCC2)C(=O)[C@@]2(O)C(O)=C3C(=O)c4c(O)cccc4[C@@](C)(O)[C@H]3C[C@@H]12	-1.08%	-1.26%	-0.844%	0.66%	-0.334%	0.151%	-2.27%	0.0649%	2.48%	0.413%
CN(N=O)C(=O)N[C@H]1C(O)O[C@H](CO)[C@@H](O)[C@@H]1O (mixture of isomers)	0.875%	2.37%	2.05%	1.8%	0.924%	2.69%	2.82%	1.45%	2.34%	0.628%
O=c1[nH]c(=O)n([C@H]2C[C@H](O)[C@@H](CO)O2)cc1F	18.6%	6.96%	12.8%	10.7%	10.9%	14.3%	67.3%	26.2%	4.66%	6.72%
Cc1ccc(Nc2nccc(N(C)c3ccc4c(C)n(C)nc4c3)n2)cc1S(N)(=O)=O	3.74% and 7.46%	4.99% and 1.63%	5% and 10.4%	3.67% and 7.92%	6.65% and 10.2%	5.31% and 11.1%	4.18% and 9.11%	4.44% and 6.85%	5.08% and 5.8%	3.27% and 1.33%
O=C(O)C[C@H](O)C[C@H](O)/C=C/c1c(C2CC2)nc2ccccc2c1-c1ccc(F)cc1	16.1%	-2.02%	38.6%	7.33%	48.3%	30.8%	56.2%	39.9%	33.5%	32.8%
NC[C@H]1O[C@H](O[C@H]2[C@H](O)[C@@H](O[C@H]3O[C@H](CO)[C@@H](O)[C@H](N)[C@H]3O)[C@H](N)C[C@@H]2N)[C@H](N)C[C@@H]1O	-1.1%	-0.159%	-0.415%	-0.0629%	-1.03%	1.31%	-1.87%	-0.0713%	-0.514%	-17.5%
CCS(=O)(=O)CCn1c([N+](=O)[O-])cnc1C	-0.456%	1.05%	-1.24%	-0.171%	-0.367%	-1.57%	-1.98%	-0.809%	-3.73%	0.464%
CC(C(=O)O)c1ccc2c(c1)[nH]c1ccc(Cl)cc12 (stereo not given)	-0.444%	-0.934%	0.549%	-0.825%	-0.747%	0.65%	-2.15%	-2.81%	-0.161%	-6.63%
C=C1/C(=C\C=C2/CCC[C@]3(C)[C@@H]([C@H](C)/C=C/[C@H](C)C(C)C)CC[C@@H]23)C[C@@H](O)C[C@@H]1O	0.433%	1.95%	5.3%	2.6%	3.71%	2.65%	3.33%	0.335%	1.4%	1.03%
CC(=O)O[C@H]1C(=O)[C@@]2(C)[C@H]([C@H](OC(=O)c3ccccc3)[C@]3(O)C[C@H](OC(=O)[C@H](O)[C@@H](NC(=O)c4ccccc4)c4ccccc4)C(C)=C1C3(C)C)[C@]1(OC(C)=O)CO[C@@H]1C[C@@H]2O	9.71%	8.37%	6.36%	22%	32.7%	16.2%	60.4%	25.9%	6.74%	6%
